High-throughput results: PubChem, University of Kansas High Throughput Screening Laboratory
An excerpt weighted towards active compounds, which were near 3.5% of everything screened.
mHTT CaM bind: mutant huntingtin-calmodulin interaction inhibitors – biochemical, AlphaScreen, primary screen; P42858; AlphaScreen His-mHTT/GST-CaM binding, luminescence; inhibition, % at 15 µM; hit rate 3.6% among 190,000
Pf apPOL block: Pf-apPOL inhibitors, biochemical, fluorescence; AID 1794808, 2022; inhibition, % at 10 µM; Recombinant Pf-apPOL, molecular beacon fluorescence, 1.5 h; hit rate 0.25% among 210,000; Plasmodium falciparum apicoplast DNA polymerase (apPOL)
Numbers stand for hits; n = inactive; x = no result given; + = active, no number; ! = not confirmed by another sample. Rule as the data show it: active = inhibition above about 50%; inactive = the rest.

SMILES | mHTT CaM bind | Pf apPOL block
N#CCC(=O)c1ccc([N+](=O)[O-])cc1 | 98 | n
CCc1ccc(NC(=O)N2CC3CCCN3c3ccccc32)cc1 (stereo not drawn) | 91 | n
Cc1nc(CSc2ccc3nnc(-c4ccccn4)n3n2)cs1 | 76 | n
O=C(NCC1CCCO1)c1cncc(-c2csc3ccccc23)c1 (stereo not drawn) | n | n
Cc1cc2ccccc2n1CCNS(=O)(=O)c1ccc(Br)cc1 | n | n
Cc1ccnc(N2CCC(C(=O)N3CCN(c4cccc(C)c4C)CC3)CC2)n1 | n | n
O=C(Cc1cccc(F)c1)NCC1CCN(c2cc(-c3ccncc3)[nH]n2)CC1 | n | n
NCCCc1nc2ccc(F)cc2[nH]1 | n | x
Cc1[nH]c2ccccc2c1/C=N\Nc1nc2ccccc2[nH]1 | + | x
N#CC1=C(N)SC(N)=C(C#N)C1c1ccc(Cl)cc1Cl | n | n
Cc1cccc(-c2nc3c(c(=O)[nH]2)CN(C(=O)C(C)C)CC3)c1 | n | n
CCn1nnc2c(N3CCN(C(=O)c4ccc(Br)o4)CC3)ncnc21 | n | n
COc1cc([N+](=O)[O-])cc(C=Nc2cccc(Cl)c2Cl)c1O | n | n
O=C(/C=C/c1ccco1)Nc1c2c(nn1-c1ccc(F)cc1)CSC2 | 98.0 | n
COC(=O)c1ccc(C(=O)Nc2nnc(Cc3ccc4c(c3)OCO4)o2)cc1 | 56.8 | n
COc1ccc(-n2cccc2/C=C2\C(=O)NC(=O)N(c3ccc(F)cc3)C2=O)cc1 | n | n
O=[N+]([O-])c1ccc2nc(SCc3c[nH]c4ccccc34)sc2c1 | 58 | n
Cc1[nH]c2ccc(Cl)cc2c(=O)c1CN1CCCC1 | n | n
O=C(CC1Sc2ccccc2NC1=O)NNC(=O)c1cc(C(F)(F)F)cc(C(F)(F)F)c1 (stereo not drawn) | x | 58.4
CCOc1cc(/C=C(\C#N)c2nc3ccccc3s2)ccc1O | 56.0 | n
CC1(C)CC(CCN(Cc2ccccc2)C(=O)c2ccco2)(c2ccccc2)CCO1 (stereo not drawn) | n | n
CC1CC(C)CN(C(=O)c2ccc(SCc3ccccn3)c([N+](=O)[O-])c2)C1 (stereo not drawn) | n | n
Cc1ccccc1OCC(=O)N1N=C(c2cccc(Br)c2)CC1(O)C(F)(F)F (stereo not drawn) | 99 | n
N#Cc1c(N)nc(SCC(=O)c2ccc(Br)cc2)c(C#N)c1-c1ccccc1 | n | n
Cc1ccc(-c2nc(C=Nc3ccc(C)c(Cl)c3)c(O)o2)cc1 | n | n
SMILES | mHTT CaM bind | Pf apPOL block
CCN1CCn2cc(C(=O)N3CCN(c4cccc(C)c4C)CC3)nc2C1 | n | n
Nc1nc(O)c(C2=c3cc(F)ccc3=NC2=O)s1 | 81 | n
COc1cc(Cl)cc(/C=C2\C(=O)NN(c3ccc(C)c(C)c3)C2=O)c1O | n | n
COc1cc(/C=C2\NC(=O)NC2=O)cc(Cl)c1OCc1cccc(C(=O)O)c1 | n | n
COc1cc(O)c(C(CCN2CCCC2)c2ccc3c(c2)OCO3)c(OC)c1 (stereo not drawn) | n | n
CCc1nc(NC)nc(OC)n1 | n | n
Nc1c(C(=O)N2CCOCC2)sc2nc(-c3ccccc3)cc(-c3ccccc3)c12 | 52 | n
Cn1c(=S)n(CCSc2nc3ccccc3n2C2CCCCC2)c2ccccc21 | n | x
O=C(NCc1ccccn1)c1cccnc1N1CCNC(c2ccccc2)C1 (stereo not drawn) | n | n
Cc1ccc(/C=C(\C#N)c2nc(-c3ccc(Br)cc3)cs2)o1 | n | n
N#Cc1cccc(S(=O)(=O)N2CCCC(c3nc(CNC(=O)C4CC4)cs3)C2)c1 (stereo not drawn) | n | n
COc1ccc(CNC(=O)c2cc3c(n2C)CCN(Cc2ccccc2)C3)cc1 | n | n
CC(=O)Nc1ccc2cccc(O)c2n1 | 100 | n
CC(C)C(=O)N1CCN(c2nc3c(s2)CC(C(=O)NCCc2ccccn2)CC3)CC1 (stereo not drawn) | n | n
CC(C)C(=O)NC(c1cccc([N+](=O)[O-])c1)c1ccc2cccnc2c1O (stereo not drawn) | 100 | n
Cc1ccc(-c2noc(-c3ccc(NCCCN4CCCC4)nc3)n2)cc1 | n | n
COc1cccc(NC(c2ccccn2)c2ccc3cccnc3c2O)c1 (stereo not drawn) | 99.0 | n
CN(C)CCN(C(=O)CCc1ccccc1)c1nc2c(Cl)cccc2s1 | 62 | n
CC1CCC2(CC1)N=C(c1ccccc1)C(=O)N2CC(=O)Nc1ccc(F)cc1 (stereo not drawn) | 58 | n
O=c1[nH]c2ccccc2nc1C=C(O)c1ccco1 | n | n
Cc1ccc(C)c(NC(=O)CN2CCC3(CC2)N=C(c2ccc(F)cc2)C(=O)N3)c1 | 51.3 | n
O=C(c1ccoc1)N1CCCC(c2cc(-c3ccc(F)cc3)n[nH]2)C1 (stereo not drawn) | n | n
Cc1ccccc1C(=O)N1CCc2c(c(C(=O)NCc3ccc(F)cc3)nn2C)C1 | n | n
COc1cc(C(=O)N2c3ccccc3C(C)=CC2(C)C)cc(OC)c1OC | n | n
Oc1c(C(Nc2ccc(Cl)cc2)c2ccccn2)ccc2cccnc12 (stereo not drawn) | 100 | n
SMILES | mHTT CaM bind | Pf apPOL block
CCOC(=O)c1sc(COc2cccc(Cl)c2)nc1C | x | n
COc1ccc(/C=C2\SC(=Nc3ccccc3)NC2=O)c(OC)c1OC | n | n
CCC(=O)N1CCc2c(C(=O)NC3CC3)cccc21 | n | n
Cc1ccc(NC(=O)c2cc(Cl)c(Cl)cc2C(=O)O)cc1C | n | n
O=C(O)c1cccc2c1NC(c1cccc(Br)c1)C1CC=CC21 (stereo not drawn) | 92.0 | n
O=C(c1ccco1)N1CCC2(C1)NCc1ccccc1NC2=NCc1ccccc1 (stereo not drawn) | n | n
O=C(CCCOc1ccccc1)N1CCN(c2cccc(Cl)c2)CC1 | 70 | n
O=C(CC1CCCCC1)N1CCN(c2nnc3c(Cl)cccn23)CC1 | 60 | n
CC1(C)C(C=C(Cl)Cl)C1C(=O)Nc1cccc([N+](=O)[O-])c1 (stereo not drawn) | 72.4! | n
COc1ccc(C2(C(=O)NCC3(c4ccccc4)CCCOC3)CCOCC2)cc1OC (stereo not drawn) | n | n
Cc1ccc(C2CC(c3ccccc3)=NN2C(=O)CN2CCOCC2)cc1 (stereo not drawn) | n | n
Cc1ccc(C2=C(c3ccccc3)C(=O)C(c3ccccc3)=C2c2ccc(Cl)cc2)cc1 | x | n
CN(Cc1cccnc1Oc1ccccc1)S(C)(=O)=O | n | n
COc1ccccc1Cc1nc2ccccc2nc1SCC(=O)NCc1ccccc1 | n | n
Cc1nc(N)sc1-c1csc(Nc2cccc(O)c2)n1 | 51 | n
CC1CCC(NC(=O)C2c3ccccc3C(=O)N2Cc2ccccc2Cl)CC1 (stereo not drawn) | n | n
COc1cccc2c1OC1(C)NC(=O)NC2C1C(=O)Nc1ccc(C)cc1C (stereo not drawn) | n | n
COc1ccc(-c2c3c(=O)n(C)c(=O)n(C)c3cn2-c2ccccc2O)cc1 | n | 92
